# Bioassay records: PubChem, several laboratories
# The sample as a whole holds a higher share of hits than the screen did.
# GIRK2 act – Activates human GIRK2-containing potassium channels; P48051; HEK293 GIRK2/NPY4 cells, thallium flux fluorescence; activation (% efficacy), % for hits at 37.5 µM; 34,000 tested, under 10 active; AID 1259324;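 active = primary screen hit, no activity in plain HEK293 cells, and in GIRK2-only cells above 5% efficacy rising with concentration; inactive = the rest, including fluorescent compounds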;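 also: efficacy is normalized control-subtracted fluorescence 15 s after thallium addition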
# GluA2 TARP mod – modulators of AMPA receptor GluA2-stargazin complexes; hit rate 3.5% among 40,000; HEK293 GluA2+stargazin, membrane potential dye (FDSS), glutamate EC50; hits were called plate by plate, in both directions; calls only at 30 µM; AID 1259245;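 active = any of four per-well response measures lying three or more SD from its plate-wide compound average, in either direction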
# Starred values were filed as active, the others as inactive; i = inactive; nt = no result shown; + = active, no number.
SMILES,GIRK2 act,GluA2 TARP mod
CCNc1nc2c(c(=O)n(C)c(=O)n2C)n1CCCOc1ccccc1,i,i
CC1Cc2cc(-c3cc(CC(=O)NC4CCCC4)no3)ccc2O1 (stereo not given),i,+
CSCCn1c(=NC(=O)c2cc(C)no2)sc2cc3c(cc21)OCCO3,i,+
O=S(=O)(NCCN1CCC(c2cccs2)CC1)c1ccc2c(c1)OCCO2,i,i
COCC(C)(O)CNC(=O)c1ccc(Cl)cc1 (stereo not given),i,+
Cc1cccc(Nc2ccc(N3CCN(C(=O)C(C)(C)C)CC3)nn2)n1,i,nt
CN(Cc1ccccc1)C(=O)c1nc(-c2cnccn2)no1,i,i
CN1CCOc2ccc(NC(=O)c3ccno3)cc2C1=O,i,i
O=C(C1COCC(=O)N1Cc1ccccc1)N1CCN(c2cccc(Cl)c2)CC1 (stereo not given),i,+
CCc1nc(SCC(=O)N(CC)CC)c(C#N)c2c1CCCC2,nt,+
N#C/C(=C\c1ccccc1)c1nc2ccccc2s1,nt,i
Cc1ccc(C)c(S(=O)(=O)N2CCN(c3ccc4nnc(-c5ccco5)n4n3)CC2)c1,i,i
COC(=O)N1CCN(CCNC(=O)NC2CCCCC2)CC1,i,i
Cc1cc(C)n(-c2ccc(=O)n(CCNC(=O)c3ccncc3)n2)n1,i,nt
COc1ccc(OC)c(S(=O)(=O)NCC(c2cccn2C)N2CCCC2)c1 (stereo not given),i,i
c1ccn2cc(CSc3cc(N4CCOCC4)ncn3)nc2c1,i,+
Cc1cc(C)c(N2CCN(C(=O)c3cc4cc(Br)ccc4oc3=O)CC2)c(C)c1,i,+
COc1ccc(N2CCCS2(=O)=O)cc1NC(=O)C(=O)NCCCO,i,i
CCCNC(=O)CCCCn1c(=O)c2ccccc2n(CC(=O)Nc2cccc(SC)c2)c1=O,i,i
CN(C)C(CNS(=O)(=O)c1cc(Cl)ccc1Cl)c1cccn1C (stereo not given),i,+
O=S(=O)(NCCOc1ccc2nnc(-c3ccccc3)n2n1)c1ccc(Cl)s1,i,nt
O=C(Nc1ccccc1)c1ccc(C(=O)Nc2ccccc2)nc1,nt,i
CCOc1ccc(-n2nnnc2SC(C)C(=O)Nc2cc(C)on2)cc1 (stereo not given),nt,+
CN(C)CCCNC(=O)C(=O)Nc1ccc2c(c1)OCCO2,i,i
CCOc1cc(C)c(Cl)cc1S(=O)(=O)N1CCCCC1CC (stereo not given),nt,+
SMILES,GIRK2 act,GluA2 TARP mod
Cc1nnsc1C(=O)N1CCC(CNC(=O)c2cccc(Cl)c2)CC1,i,i
O=C(CCCn1nc(-c2ccc(F)cc2)ccc1=O)Nc1cc(Cl)ccc1Cl,i,i
CCOC(=O)CNC(=O)Cn1cnc2c(nnn2C)c1=O,i,i
COC(=O)Cn1c(-c2ccccc2)cn2c3c(=O)n(C)c(=O)n(C)c3nc12,i,+
O=C(NCCn1nc(-n2cccn2)ccc1=O)c1cncc(Br)c1,i,nt
COC(=O)c1ccc2[nH]c(C)cc(=O)c2c1,i,i
COc1ccc(-n2nnnc2SC(C)C(=O)Nc2nccs2)cc1 (stereo not given),nt,+
O=C(c1ccccc1)N1CCN(S(=O)(=O)c2cc3c4c(c2)CCC(=O)N4CCC3)CC1,nt,i
CC(C)CCNC(=O)CCCCn1c(=O)c2ccccc2n(CC(=O)NCc2ccccc2)c1=O,nt,+
CN(C1CCCC1)S(=O)(=O)c1ccc(C(=O)Nc2nc3cc4c(cc3s2)OCO4)cc1,nt,i
CCOC(=O)N1CCN(C(=O)Cc2csc(Nc3cccc(Cl)c3)n2)CC1,i,i
Cc1cc(C(=O)Nc2cccc(N3CCCCC3=O)c2)c(C)o1,i,i
CCOC(=O)c1oc2ccccc2c1NC(=O)c1cccc(C(=O)Nc2c(C(=O)OCC)oc3ccccc23)n1,nt,i
Cc1ccc(Cl)cc1S(=O)(=O)NCC(c1cccn1C)N(C)C (stereo not given),i,i
CCOC(=O)NCc1nc2ccccc2n1Cc1ccccc1F,i,+
CCc1cccc2sc(N(Cc3ccncc3)C(=O)c3ccc(C#N)cc3)nc12,i,+
COc1ccc(OC)c(NC(=O)NCCNc2nc(C)cc(N3CCCCC3)n2)c1,i,i
COc1cc(C)ccc1OCC(=O)N1CCN(c2ccc3nnc(C)n3n2)CC1,i,+
Cc1n[nH]c(C)c1S(=O)(=O)N1CCC(Cn2c(C)nc3ccccc32)CC1,i,i
Cc1cc(C(=O)N2CCN(Cc3nnnn3-c3ccc(F)c(F)c3)CC2)no1,i,i
O=C(NCC1CCN(C(=O)c2cc3ccccc3o2)CC1)c1cc(-c2ccccc2)on1,i,+
Cc1ccc(-c2n[nH]n3c2nc(=O)c2ccc(C(=O)NCc4ccc5c(c4)OCO5)cc23)cc1,i,i
CCCS(=O)(=O)N1CCCc2cc(NS(=O)(=O)c3cc(C)ccc3OC)ccc21,nt,+
O=C(Nc1ccc(SCC(=O)N2CCOCC2)nn1)c1ccco1,i,i
C/C(O)=C1/C(=O)NC23CCCCC2C1c1ccccc1O3 (stereo not given),i,i
SMILES,GIRK2 act,GluA2 TARP mod
Cc1ccc(-c2cc(C(F)F)n3ncc(C(=O)n4c(C)nc5ccccc54)c3n2)cc1,nt,i
O=C(NC1CCCCC1)N(CCc1ccccc1)Cc1ccccn1,i,i
Cc1cccc(Nc2ccc(N3CCN(C(=O)Cc4cccs4)CC3)nn2)n1,i,+
CCCCOc1cccc(C(=O)Nc2ccc3scnc3c2)c1,i,i
C=CCOCC(O)CN1CCN(C(=O)OCC)CC1 (stereo not given),i,i
Cc1ccc(S(=O)(=O)NCC(O)c2ccc(C(F)(F)F)cc2)s1 (stereo not given),i,i
O=C(NCCN1CCOCC1)c1ccc(Cl)c(S(=O)(=O)N2CCCCC2)c1,nt,i
O=C(/C=C/c1ccccc1)Nc1ccc2c(c1)N(C(=O)c1ccccc1)CCC2,i,+
O=C(NCC(F)(F)F)c1ccc(N2CCC(Cc3ccccc3)CC2)nn1,i,+
CCOC(=O)N1CCc2nc(NC(=O)c3cccs3)sc2C1,i,i
COc1ccc(Cl)cc1NC(=O)CSc1nnc(CCn2ccc(=O)[nH]c2=O)o1,i,i
O=C(CSc1nc(=O)n(Cc2ccco2)c2c1CCC2)NC1CCCCC1,i,i
O=C(CCCS(=O)(=O)c1ccccc1)Nc1ccc([N+](=O)[O-])cc1,i,i
O=C1c2ccc(-n3c(=O)c4ccccc4c4ccccc4c3=O)cc2C(=O)N1c1ccccc1,nt,i
O=C(Nc1ccccc1[N+](=O)[O-])C1CCCN(c2ccc(-c3ccccc3)nn2)C1 (stereo not given),i,+
Cc1cc(N2CCN(CC#N)CC2)n2nc(C(F)(F)F)c(-c3ccccc3)c2n1,i,i
CN(C)C(CNC(=O)C1(c2ccc(Cl)cc2)CCCC1)c1ccsc1 (stereo not given),i,+
CC(=O)c1ccc(N2CCN(C(=O)c3ccc(Cn4c(=O)[nH]c5ccccc5c4=O)cc3)CC2)cc1,i,i
COc1ccc(-c2ccc3c(N)c(-c4ccc(C#N)cc4)sc3n2)cc1,i,+
Cc1cc2nc(NC(=O)c3ccc(S(=O)(=O)C(C)C)cc3)sc2cc1C,i,i
CSc1ccccc1CN1CCC(CNC(=O)/C=C/c2ccccc2)CC1,i,+
